# Laboratory results: the supplement of paper PMC11732987, “Enantioselective OTUD7B fragment discovery through chemoproteomics screening and high-throughput optimisation” (Communications Chemistry, 2025)
# A number with no mark means an inactive call.
# Tests used:
# Test in all cases: log2 ratio of Biotin-Ahx-Ub-VS probe labelling (fragment/DMSO); higher = less target engagement (more negative = stronger competition), active = hit call of the paper (q ≤ 0.05, log2 ratio ≤ -1)
# Conditions in all cases: compound concentration: 200 uM; treatment time: 3 h
# OTUD6B = target: T1, OTUD6B (UniProt Q8N6M0)
# T1 sequence (whole entry): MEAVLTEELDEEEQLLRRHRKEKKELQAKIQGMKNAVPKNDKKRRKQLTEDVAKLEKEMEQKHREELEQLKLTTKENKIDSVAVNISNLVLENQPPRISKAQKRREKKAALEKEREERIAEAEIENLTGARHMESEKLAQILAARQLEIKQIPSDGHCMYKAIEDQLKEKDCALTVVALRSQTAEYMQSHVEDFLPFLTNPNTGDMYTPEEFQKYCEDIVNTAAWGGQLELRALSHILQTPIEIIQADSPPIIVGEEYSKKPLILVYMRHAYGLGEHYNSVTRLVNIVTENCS
# Method in brief: (§1)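 Using Biotin-Ahx-Ub-VS at 0.5 µM final for 1 h, DUBs were labelled in HEK293T lysate (495 µg per sample) that had first been treated in triplicate with fragment at 200 µM or vehicle for 3 h. NeutrAvidin enrichment, LysC and trypsin digestion and diaPASEF LC-MS/MS followed. Spectronaut label-free quantities were global-median-normalised. Values are average log2 fragment/vehicle ratios by unpaired t-test, using proteins with ≥2 unique peptides.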
# OTUD7B = target: T2, OTUD7B (UniProt Q6GQQ9)
# T2 sequence (whole entry): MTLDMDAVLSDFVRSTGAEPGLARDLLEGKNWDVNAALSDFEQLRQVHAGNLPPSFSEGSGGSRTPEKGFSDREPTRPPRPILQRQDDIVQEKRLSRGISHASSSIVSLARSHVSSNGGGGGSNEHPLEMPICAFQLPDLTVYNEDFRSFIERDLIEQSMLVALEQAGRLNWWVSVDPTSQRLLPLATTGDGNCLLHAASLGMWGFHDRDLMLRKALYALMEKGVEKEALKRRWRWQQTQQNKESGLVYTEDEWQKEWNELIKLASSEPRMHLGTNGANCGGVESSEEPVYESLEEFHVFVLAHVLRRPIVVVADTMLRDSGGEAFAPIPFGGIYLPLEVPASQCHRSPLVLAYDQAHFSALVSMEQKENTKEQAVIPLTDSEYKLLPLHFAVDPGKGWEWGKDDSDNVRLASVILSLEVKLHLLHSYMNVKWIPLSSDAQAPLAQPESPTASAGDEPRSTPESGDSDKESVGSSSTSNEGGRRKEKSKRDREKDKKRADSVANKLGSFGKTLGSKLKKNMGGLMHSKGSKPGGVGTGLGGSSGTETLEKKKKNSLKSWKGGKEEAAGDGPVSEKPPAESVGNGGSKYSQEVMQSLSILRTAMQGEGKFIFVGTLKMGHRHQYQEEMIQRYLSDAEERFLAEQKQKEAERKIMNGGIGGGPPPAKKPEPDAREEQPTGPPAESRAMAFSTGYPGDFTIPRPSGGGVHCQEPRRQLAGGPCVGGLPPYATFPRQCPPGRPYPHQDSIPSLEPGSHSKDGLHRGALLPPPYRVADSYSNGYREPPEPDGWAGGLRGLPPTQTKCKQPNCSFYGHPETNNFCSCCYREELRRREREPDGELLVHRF
# Method in brief: as §1
# PRPF8 = PRPF8 (UniProt Q6P2Q9)
# Method in brief: as §1
# PSMD7 = target: T3, PSMD7 (UniProt P51665)
# T3 sequence (whole entry): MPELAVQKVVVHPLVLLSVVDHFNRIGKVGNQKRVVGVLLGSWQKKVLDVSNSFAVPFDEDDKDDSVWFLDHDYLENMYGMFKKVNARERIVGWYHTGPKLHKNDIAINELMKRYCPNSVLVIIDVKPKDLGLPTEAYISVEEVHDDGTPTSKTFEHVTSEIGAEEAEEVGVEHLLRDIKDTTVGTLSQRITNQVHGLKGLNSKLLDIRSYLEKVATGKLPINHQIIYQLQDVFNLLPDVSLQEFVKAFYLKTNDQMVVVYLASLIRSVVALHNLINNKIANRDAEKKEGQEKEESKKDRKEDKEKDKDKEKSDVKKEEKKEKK
# Method in brief: as §1
# UCHL1 = UCHL1 (UniProt P09936)
# UCHL1, sequence (P09936 whole entry, looked up): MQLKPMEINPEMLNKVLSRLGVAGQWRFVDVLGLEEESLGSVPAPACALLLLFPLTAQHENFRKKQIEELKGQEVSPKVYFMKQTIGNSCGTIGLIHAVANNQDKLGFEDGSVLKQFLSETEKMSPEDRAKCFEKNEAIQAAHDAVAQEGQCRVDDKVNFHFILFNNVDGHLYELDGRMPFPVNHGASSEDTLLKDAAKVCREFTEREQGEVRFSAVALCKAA
# Method in brief: as §1
# UCHL3 = target: T4, UCHL3 (UniProt P15374)
# T4 sequence (whole entry): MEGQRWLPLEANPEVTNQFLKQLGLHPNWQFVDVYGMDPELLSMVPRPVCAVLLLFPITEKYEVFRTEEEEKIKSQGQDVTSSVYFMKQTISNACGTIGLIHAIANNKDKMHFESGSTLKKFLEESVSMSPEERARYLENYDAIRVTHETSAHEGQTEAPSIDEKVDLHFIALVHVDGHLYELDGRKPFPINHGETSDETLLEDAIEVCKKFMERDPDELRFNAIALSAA
# Method in brief: as §1
# UCHL5 = target: T5, UCHL5 (UniProt Q9Y5K5)
# T5 sequence (whole entry): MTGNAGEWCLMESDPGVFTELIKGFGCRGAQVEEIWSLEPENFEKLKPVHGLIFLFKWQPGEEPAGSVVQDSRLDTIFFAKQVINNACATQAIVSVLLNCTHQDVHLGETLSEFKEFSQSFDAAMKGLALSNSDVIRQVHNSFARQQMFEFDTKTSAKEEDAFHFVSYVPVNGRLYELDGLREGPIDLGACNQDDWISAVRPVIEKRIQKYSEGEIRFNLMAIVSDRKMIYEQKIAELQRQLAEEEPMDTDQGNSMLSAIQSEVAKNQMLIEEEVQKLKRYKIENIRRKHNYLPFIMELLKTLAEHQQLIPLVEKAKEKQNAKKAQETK
# Method in brief: as §1
# USP10 = USP10 (UniProt Q14694)
# USP10, sequence (Q14694 whole entry): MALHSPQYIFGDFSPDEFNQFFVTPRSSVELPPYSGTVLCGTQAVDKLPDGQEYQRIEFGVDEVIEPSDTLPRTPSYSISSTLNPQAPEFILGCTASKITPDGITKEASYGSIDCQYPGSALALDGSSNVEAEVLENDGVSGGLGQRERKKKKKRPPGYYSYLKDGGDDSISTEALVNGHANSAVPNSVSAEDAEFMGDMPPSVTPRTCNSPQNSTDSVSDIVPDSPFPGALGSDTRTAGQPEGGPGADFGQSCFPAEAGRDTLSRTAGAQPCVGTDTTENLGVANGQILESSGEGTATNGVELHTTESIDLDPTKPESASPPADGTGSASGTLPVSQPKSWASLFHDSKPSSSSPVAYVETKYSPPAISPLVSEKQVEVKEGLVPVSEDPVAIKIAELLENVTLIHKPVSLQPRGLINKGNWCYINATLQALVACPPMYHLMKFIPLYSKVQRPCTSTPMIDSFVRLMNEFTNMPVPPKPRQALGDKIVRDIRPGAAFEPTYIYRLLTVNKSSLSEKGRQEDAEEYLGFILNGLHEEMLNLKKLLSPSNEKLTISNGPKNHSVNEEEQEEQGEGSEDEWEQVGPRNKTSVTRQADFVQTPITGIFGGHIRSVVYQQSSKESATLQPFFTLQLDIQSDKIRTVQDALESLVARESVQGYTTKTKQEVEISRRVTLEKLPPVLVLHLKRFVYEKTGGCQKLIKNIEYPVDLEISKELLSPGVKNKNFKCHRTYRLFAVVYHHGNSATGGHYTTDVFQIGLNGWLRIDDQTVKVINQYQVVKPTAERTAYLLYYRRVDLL
# Method in brief: as §1
# USP15 = target: T6, USP15 (UniProt Q9Y4E8)
# T6 sequence (whole entry): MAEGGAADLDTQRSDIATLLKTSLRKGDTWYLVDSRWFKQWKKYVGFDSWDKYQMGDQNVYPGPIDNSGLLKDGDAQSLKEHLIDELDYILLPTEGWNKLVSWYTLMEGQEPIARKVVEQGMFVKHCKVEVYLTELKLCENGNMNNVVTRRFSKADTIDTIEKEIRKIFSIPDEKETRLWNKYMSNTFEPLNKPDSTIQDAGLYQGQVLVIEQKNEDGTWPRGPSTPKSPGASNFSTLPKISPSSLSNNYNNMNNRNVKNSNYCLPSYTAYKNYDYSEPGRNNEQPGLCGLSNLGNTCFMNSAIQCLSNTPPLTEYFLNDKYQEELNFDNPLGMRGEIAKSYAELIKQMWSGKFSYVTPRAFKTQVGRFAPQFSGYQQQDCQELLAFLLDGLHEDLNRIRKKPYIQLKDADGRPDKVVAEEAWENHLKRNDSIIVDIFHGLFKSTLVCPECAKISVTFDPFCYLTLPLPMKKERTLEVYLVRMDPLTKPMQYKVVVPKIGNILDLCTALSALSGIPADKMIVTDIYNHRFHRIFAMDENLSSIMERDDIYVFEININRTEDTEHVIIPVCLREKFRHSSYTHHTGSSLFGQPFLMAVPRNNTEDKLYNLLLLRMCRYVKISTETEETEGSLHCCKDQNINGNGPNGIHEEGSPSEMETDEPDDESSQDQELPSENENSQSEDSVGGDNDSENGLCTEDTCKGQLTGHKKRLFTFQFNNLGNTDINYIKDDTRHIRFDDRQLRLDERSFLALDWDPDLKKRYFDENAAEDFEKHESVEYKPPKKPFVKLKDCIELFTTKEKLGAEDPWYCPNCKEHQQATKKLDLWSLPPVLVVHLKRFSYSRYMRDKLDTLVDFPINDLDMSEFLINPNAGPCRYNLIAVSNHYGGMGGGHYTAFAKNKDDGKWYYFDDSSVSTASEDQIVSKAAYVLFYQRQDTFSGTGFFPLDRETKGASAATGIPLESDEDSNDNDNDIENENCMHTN
# Method in brief: as §1
# USP16 = USP16 (UniProt Q9Y5T5)
# USP16, sequence (Q9Y5T5 whole entry, looked up): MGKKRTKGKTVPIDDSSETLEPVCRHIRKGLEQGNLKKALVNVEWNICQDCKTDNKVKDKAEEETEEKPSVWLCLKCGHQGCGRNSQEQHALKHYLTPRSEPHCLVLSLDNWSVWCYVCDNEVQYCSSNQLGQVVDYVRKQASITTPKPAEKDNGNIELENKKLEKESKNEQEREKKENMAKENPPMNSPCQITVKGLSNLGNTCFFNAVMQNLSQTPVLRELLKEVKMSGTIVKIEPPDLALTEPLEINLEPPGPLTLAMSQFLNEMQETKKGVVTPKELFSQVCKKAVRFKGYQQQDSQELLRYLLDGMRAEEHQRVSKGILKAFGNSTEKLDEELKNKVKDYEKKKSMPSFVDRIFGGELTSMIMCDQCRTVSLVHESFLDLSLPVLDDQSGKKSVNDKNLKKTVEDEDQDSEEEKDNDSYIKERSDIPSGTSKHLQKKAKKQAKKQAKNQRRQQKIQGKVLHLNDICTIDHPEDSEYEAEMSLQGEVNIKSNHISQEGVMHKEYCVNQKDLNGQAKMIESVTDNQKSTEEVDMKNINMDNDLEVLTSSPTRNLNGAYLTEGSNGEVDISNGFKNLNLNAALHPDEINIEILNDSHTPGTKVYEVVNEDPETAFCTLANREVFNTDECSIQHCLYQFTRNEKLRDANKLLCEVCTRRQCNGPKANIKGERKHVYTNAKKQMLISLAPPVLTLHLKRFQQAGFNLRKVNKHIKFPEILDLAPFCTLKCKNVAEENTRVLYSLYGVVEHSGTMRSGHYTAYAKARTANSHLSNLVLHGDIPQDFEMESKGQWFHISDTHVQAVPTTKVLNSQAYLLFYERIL
# Method in brief: as §1
compound,measurement,setting,value
O=C(CCl)Nc1cc(Cl)ccc1C(=O)O,log2 ratio of Biotin-Ahx-Ub-VS probe labelling,OTUD6B,0.133
same,log2 ratio of Biotin-Ahx-Ub-VS probe labelling,OTUD7B,-0.0733
same,log2 ratio of Biotin-Ahx-Ub-VS probe labelling,PRPF8,-0.2
same,log2 ratio of Biotin-Ahx-Ub-VS probe labelling,PSMD7,-0.0699
same,log2 ratio of Biotin-Ahx-Ub-VS probe labelling,UCHL1,-1.38 (active)
same,log2 ratio of Biotin-Ahx-Ub-VS probe labelling,UCHL3,0.231
same,log2 ratio of Biotin-Ahx-Ub-VS probe labelling,UCHL5,-0.0926
same,log2 ratio of Biotin-Ahx-Ub-VS probe labelling,USP10,-0.101
same,log2 ratio of Biotin-Ahx-Ub-VS probe labelling,USP15,-0.15
same,log2 ratio of Biotin-Ahx-Ub-VS probe labelling,USP16,-0.669
